In PubChem BioAssay AID1159580 (chemical genetic matrix, 2015):
Where “and” joins values, the source holds several entries; their conditions need not be identical. Identical values can stand only once. The campaign covered roughly 5,500 compounds. About 2,000 (36%) were called active. Inconclusive results (about 18%) are left out. Cut-off read from the data, not from the text of the source: active = normalized growth mostly below about 0.91 (no sharp cut-off); inconclusive = no clear call, values can overlap the other calls; inactive = mostly above about 0.92. Some of the results follow.

Test: chemical genetic growth profiling, strain panel (AID 1159580);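 note: tested at 20 µM; growth read once vehicle control cultures reached saturation at 30 °C; 1 = growth at the plate median or of vehicle wells; lower values mean less growth of the strain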
Conditions: S. cerevisiae deletion strains, growth OD

Measured: normalized growth

O=C(/C=C/c1ccc(O)cc1)c1ccc(O)cc1O
inactive: locus YAL013W, strain DEP1, active compounds read low 0.996 and 0.982 | locus YAL021C, strain ccr4, active compounds read low 0.981 | locus YAL026C, strain drs2, active compounds read low 1.02 | locus YAL030W, strain snc1, active compounds read low 1.01 | locus YAL040C, strain CLN3, active compounds read low 0.986 | locus YBL061C, strain skt5, active compounds read low 1 | locus YBR009C, strain hhf1, active compounds read low 0.999 | locus YBR021W, strain FUR4, active compounds read low 1.04 | locus YBR023C, strain chs3, active compounds read low 0.997 | locus YBR171W, strain sec66, active compounds read low 1.01 | locus YBR229C, strain ROT2, active compounds read low 0.987 | locus YBR231C, strain swc5, active compounds read low 0.979 | locus YBR279W, strain paf1, active compounds read low 0.99 | locus YCL011C, strain gbp2, active compounds read low 0.995 | locus YCL016C, strain dcc1, active compounds read low 0.991 | locus YCL029C, strain bik1, active compounds read low 0.945 | locus YCL061C, strain MRC1 (second series), active compounds read low 1.01 | locus YCL069W, strain vba3, active compounds read low 1.01 | locus YCR088W, strain abp1, active compounds read low 1.01 | locus YDL005C, strain med2, active compounds read low 1.02 | locus YDL035C, strain GPR1, active compounds read low 0.98 | locus YDL040C, strain nat1, active compounds read low 1 | locus YDL074C, strain BRE1, active compounds read low 0.912 | locus YDL101C, strain DUN1, active compounds read low 1 | locus YDL185W, strain tfp1, active compounds read low 0.919 | locus YDL192W, strain arf1, active compounds read low 0.948 | locus YDR001C, strain nth1, active compounds read low 1 | locus YDR069C, strain doa4, active compounds read low 1 | locus YDR101C, strain arx1, active compounds read low 0.96 | locus YDR137W, strain rgp1, active compounds read low 1.08 | locus YDR150W, strain NUM1, active compounds read low 0.991 and 1.01 | locus YDR159W, strain sac3, active compounds read low 0.99 | locus YDR162C, strain NBP2, active compounds read low 1.02 | locus YDR195W, strain ref2 1.04 | locus YDR297W, strain sur2, active compounds read low 1 | locus YDR318W, strain mcm21, active compounds read low 0.966 | locus YDR334W, strain swr1, active compounds read low 1 | locus YDR335W, strain msn5, active compounds read low 1.02 | locus YDR363W, strain ESC2, active compounds read low 1.01 | locus YDR388W, active compounds read low 0.96 | locus YDR392W, strain spt3, active compounds read low 0.892 | locus YDR502C, strain sam2, active compounds read low 0.963 | locus YEL003W, strain gim4, active compounds read low 1.01 | locus YEL037C, strain rad23, active compounds read low 1.01 | locus YEL061C, strain CIN8 (second series), active compounds read low 1.01 | locus YEL061C, strain CIN8, active compounds read low 0.992 | locus YER002W, strain NOP16, active compounds read low 0.985 | locus YER015W, strain faa2, active compounds read low 1 | locus YER016W, strain bim1, active compounds read low 1.01 | locus YER110C, active compounds read low 0.955 | locus YER111C, strain swi4, active compounds read low 1.02 | locus YER155C, strain BEM2 (second series), active compounds read low 0.97 | locus YER155C, strain BEM2, active compounds read low 0.972 | locus YER167W, strain BCK2, active compounds read low 0.971 | locus YFR010W, strain ubp6, active compounds read low 1.02 | locus YGL078C, strain dbp3, active compounds read low 1.01 | locus YGL086W, strain mad1, active compounds read low 0.958 | locus YGL167C, strain pmr1, active compounds read low 1.02 | locus YGL173C, strain kem1, active compounds read low 1.02 | locus YGL227W, strain vid30, active compounds read low 1.01 | locus YGL240W, strain doc1, active compounds read low 0.994 | locus YGL248W, strain PDE1, active compounds read low 1.01 | locus YGL253W, strain hxk2, active compounds read low 0.987 | locus YGR078C, strain PAC10, active compounds read low 0.997 and 0.992 | locus YGR135W, strain pre9, active compounds read low 0.941 | locus YGR252W, strain gcn5, active compounds read low 0.935 | locus YHR013C, strain ard1, active compounds read low 1.03 | locus YHR027C, strain rpn1, active compounds read low 1.01 | locus YHR030C, strain SLT2, active compounds read low 0.98 and 0.955 | locus YHR079C, strain IRE1 (second series), active compounds read low 0.959 | locus YHR079C, strain IRE1, active compounds read low 0.895 | locus YHR094C, strain hxt1, active compounds read low 0.965 | locus YHR129C, strain ARP1, active compounds read low 0.978 | locus YHR142W, strain chs7, active compounds read low 0.985 | locus YHR200W, strain rpn10, active compounds read low 0.944 | locus YIL066C, strain RNR3, active compounds read low 0.975 | locus YIL073C, strain SPO22, active compounds read low 0.96 | locus YIL125W, strain kgd1, active compounds read low 0.963 | locus YIR030C, strain dcg1, active compounds read low 0.973 | locus YJL092W, strain hpr5, active compounds read low 1.01 | locus YJL095W, strain BCK1 (second series), active compounds read low 1.01 | locus YJL095W, strain BCK1, active compounds read low 1.01 and 0.977 | locus YJL115W, strain asf1, active compounds read low 1.02 | locus YJL129C, strain trk1, active compounds read low 0.983 | locus YJL134W, strain LCB3, active compounds read low 0.97 | locus YJL154C, strain vps35, active compounds read low 1.02 | locus YJL164C, strain tpk1, active compounds read low 0.986 | locus YJL166W, strain qcr8, active compounds read low 1.01 | locus YJL168C, strain set2, active compounds read low 0.963 | locus YJL187C, strain SWE1 (second series), active compounds read low 0.994 | locus YJR043C, strain POL32, active compounds read low 0.961 | locus YJR066W, strain TOR1, active compounds read low 0.904
